# Laboratory results reported in PubChem BioAssay (EPA / NIEHS).
# Results filed as inconclusive are left out. Calls of active or inactive are those of the source. Rule for the calls: active = hit-call score of the fitted dose curve at least 0.9, where 1 is the maximum; inconclusive = response in the unintended direction; inactive = score below 0.9.
# Tests used:
# [1] = molecular target: human AMP-activated Protein Kinase, alpha 1 (AMPKa1), PRKAA1 (gene 5562) (UniProt Q13131); assay: NVS_ENZ_hAMPKa1: NovaScreen (NVS) Enzymatic Assay for human AMP-activated Protein Kinase, alpha 1 (AMPKa1) (AID 2283130)
# Summary of the method: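 Recombinant human AMPKα1 activity was measured cell-free by fluorescent substrate conversion with electrophoretic mobility-shift separation, 1 h after dosing. Duplicate single-point screening was at 25 uM; actives (≥30% inhibition) were retested in concentration-response up to 50 uM.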
# [2] = molecular target: human Fibroblast Growth Factor Receptor 1 (FGFR1), FGFR1 (gene 2260) (UniProt P11362); assay: NVS_ENZ_hFGFR1: NovaScreen (NVS) Enzymatic Assay for human Fibroblast Growth Factor Receptor 1 (FGFR1) (AID 2283159);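 for AC50: hits lower the signal so potencies describe inhibitors of the kinase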
# Summary of the method: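 Cell-free recombinant kinase with fluorescent substrate, product separated by electrophoretic mobility shift; read 1 hour after dosing, loss of signal relative to DMSO. Initial screen in duplicate at 25 uM, actives followed in concentration series.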
# [3] = molecular target: human MET Proto-Oncogene, Receptor Tyrosine Kinase (MET), MET (gene 4233) (UniProt P08581); assay: NVS_ENZ_hMet: NovaScreen (NVS) Enzymatic Assay for human MET Proto-Oncogene, Receptor Tyrosine Kinase (MET) (AID 2283180)
# Summary of the method: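 Cell-free MET kinase assay using recombinant protein and fluorescent substrate, with mobility-shift separation; read 1 h after dosing. Primary duplicate at 25 uM; actives in singleton concentration-response to 50 uM maximum. Signal loss versus DMSO.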
# [4] = molecular target: human NIMA (Never In Mitosis Gene A)-Related Kinase 2 (NEK2), NEK2 (gene 4751) (UniProt P51955); assay: NVS_ENZ_hNEK2: NovaScreen (NVS) Enzymatic Assay for human NIMA (Never In Mitosis Gene A)-Related Kinase 2 (NEK2) (AID 2283188)
# Summary of the method: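 Cell-free NEK2 enzyme activity after 1 h exposure, read by fluorescence with electrophoretic mobility shift separating substrate and product. Primary screen in duplicate at 25 uM; actives then run as concentration series. Loss of signal versus DMSO scored.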
# [5] = molecular target: human Phosphatase and Tensin Homolog (PTEN), PTEN (gene 5728) (UniProt P60484); assay: NVS_ENZ_hPTEN: NovaScreen (NVS) Enzymatic Assay for human Phosphatase and Tensin Homolog (PTEN) (AID 2283203)
# Summary of the method: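 Cell-free recombinant human PTEN with fluorescent substrate; product separated by electrophoretic mobility shift and read by fluorescence 1 h after dosing. Primary screen in duplicate at 25 uM, actives followed in concentration series versus DMSO.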
# [6] = molecular target: human Raf-1 Proto-Oncogene, serine/threonine Kinase (RAF1), RAF1 (gene 5894) (UniProt P04049); assay: NVS_ENZ_hRAF1: NovaScreen (NVS) Enzymatic Assay for human Raf-1 Proto-Oncogene, serine/threonine Kinase (RAF1) (AID 2283216)
# Summary of the method: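 Cell-free recombinant kinase with specific fluorescent substrate, product separated by electrophoretic mobility shift; read 1 h after dosing. Primary screen at 25 uM in duplicate; hits then run in concentration-response up to 50 uM, fitted as loss of signal versus DMSO.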
# [7] = molecular target: human Tyrosine Protein Kinase Receptor Tie-2 (Tie2), TEK (gene 7010) (UniProt Q02763); assay: NVS_ENZ_hTie2: NovaScreen (NVS) Enzymatic Assay for human Tyrosine Protein Kinase Receptor Tie-2 (Tie2) (AID 2283225)
# Summary of the method: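 Recombinant human Tie2 kinase activity was read cell-free by fluorescence with electrophoretic mobility shift, 1 hour after dosing. The screen used 25 uM in duplicate, then concentration-response up to 50 uM. Signal loss was scored against DMSO.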
# [8] = molecular target: rat Adenylate Cyclase, Forskolin Stimulated, Adcy5 (gene 64532) (UniProt Q04400); assay: NVS_ENZ_rACFSKBinding: NovaScreen (NVS) Enzymatic Assay for rat Adenylate Cyclase, Forskolin Stimulated (AID 2283232)
# Summary of the method: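 Rat forebrain membrane preparation, cell-free, read 1 h after dosing by filter-based scintillation counting. Primary screen in duplicate at 25 uM; actives (e.g. ≥30% inhibition) rerun in concentration-response up to 50 uM; fit versus DMSO.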
# [9] = molecular target: rat Monoamine Oxidase, MAO-B, Peripheral (MAOBP), Maob (gene 25750) (UniProt P19643); assay: NVS_ENZ_rMAOBP: NovaScreen (NVS) Enzymatic Assay for rat Monoamine Oxidase, MAO-B, Peripheral (MAOBP) (AID 2283242)
# [10] = molecular target: rat Corticotropin Releasing Factor Receptor (CRF), Crhr1 (gene 58959) (UniProt P35353); assay: NVS_GPCR_rCRF: NovaScreen (NVS) G Protein-Coupled Receptor Assay for rat Corticotropin Releasing Factor Receptor (CRF) (AID 2283300)
# Summary of the method: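 Rat cortical membranes used as receptor source in a radioligand competitive displacement binding assay; scintillation read 2 h after dosing. Primary screen run in duplicate at 25 uM; loss of signal versus DMSO baseline indicates binding.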
# [11] = molecular target: human Ephrin type-A Receptor 2 (EphA2), EPHA2 (gene 1969) (UniProt P29317); assay: NVS_ENZ_hEphA2: NovaScreen (NVS) Enzymatic Assay for human Ephrin type-A Receptor 2 (EphA2) (AID 2283155)
# Summary of the method: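 Cell-free recombinant EphA2 kinase with specific substrate, 1 h, fluorescence with electrophoretic mobility-shift separation of substrate and product. Primary screen at 25 uM in duplicate; hits retested in singleton concentration-response up to 50 uM, referenced to DMSO.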
# [12] = molecular target: human Acetylcholinesterase (AChE), ACHE (gene 43) (UniProt P22303); assay: NVS_ENZ_hAChE: NovaScreen (NVS) Enzymatic Assay for human Acetylcholinesterase (AChE) (AID 2283129)
# Summary of the method: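 Cell-free colorimetric enzyme-activity assay; compounds read 0.33 hour after dosing, loss of signal vs DMSO baseline. Primary screen in duplicate at 25 uM single concentration, with active compounds retested in concentration series.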
# [13] = molecular target: rat Acetylcholinesterase (AChE), Ache (gene 83817) (UniProt P37136); assay: NVS_ENZ_rAChE: NovaScreen (NVS) Enzymatic Assay for rat Acetylcholinesterase (AChE) (AID 2283233)
# Summary of the method: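 Rat brain membrane acetylcholinesterase activity measured colorimetrically 0.33 h after compound addition, loss of signal relative to DMSO. Primary screen in duplicate at 25 uM; actives re-run as concentration-response with 50 uM top concentration.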
# [14] = molecular target: Norway rat Vesicular Monoamine Transporter (VMAT2), neurotransmitter transporter, Slc18a2 (gene 25549) (UniProt Q01827); assay: NVS_TR_rVMAT2: NovaScreen (NVS) Transporter Assay for Norway rat Vesicular Monoamine Transporter (VMAT2), neurotransmitter transporter (AID 2283376);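 note: actives lower the bound radioligand signal below the DMSO level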
# Summary of the method: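 Radioligand displacement binding on rat forebrain tissue preparation, filter-based scintillation read-out 1 hour after dosing. Primary screen in duplicate at 25 uM, then concentration series for actives; loss of signal versus DMSO.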
# [15] = molecular target: human Caspase 10 (CASP10), CASP10 (gene 843) (UniProt Q92851); assay: NVS_ENZ_hCASP10: NovaScreen (NVS) Enzymatic Assay for human Caspase 10 (CASP10) (AID 2283133)
# Summary of the method: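 Recombinant human caspase-10 from E. coli, cell-free fluorogenic substrate assay read 1 h after dosing. Primary duplicate screen at 25 uM; hits (e.g. ≥30% inhibition) run singly in concentration-response up to 50 uM, normalised to DMSO.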
# [16] = molecular target: human Mitogen-Activated Protein Kinase 1 (MAPK 1), MAPK1 (gene 5594) (UniProt P28482); assay: NVS_ENZ_hMAPK1: NovaScreen (NVS) Enzymatic Assay for human Mitogen-Activated Protein Kinase 1 (MAPK 1) (AID 2283175)
# Summary of the method: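 Cell-free recombinant human MAPK1 enzymatic assay, fluorescence/electrophoretic mobility shift read at 1 h; loss of signal vs DMSO. Primary screen in duplicate at 25 uM; actives (e.g. ≥30% inhibition) run as concentration-response up to 50 uM.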
# [17] = molecular target: rat Gamma-Aminobutyric Acid Type A Receptor BDZ, alpha 6 site (GABARa6), Gabra6 (gene 29708) (UniProt P30191); assay: NVS_LGIC_rGABARa6: NovaScreen (NVS) Ligand-Gated Ion Channel Assay for rat Gamma-Aminobutyric Acid Type A Receptor BDZ, alpha 6 site (GABARa6) (AID 2283339)
# Summary of the method: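 Rat cerebellar membranes; radioligand binding, filtration and scintillation counting, read 1 h after dosing. Single-concentration duplicate screen at 25 uM, then concentration-response up to 50 uM for actives; loss of signal fitted versus DMSO baseline.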
# [18] = molecular target: Protein deacetylase HDAC6 (Homo sapiens) (UniProt Q9UBN7); assay: NVS_ENZ_hHDAC6: NovaScreen (NVS) Enzymatic Assay for human Histone Deacetylase 6 (HDAC6) (AID 2283164)
# Summary of the method: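 Recombinant human HDAC6 with fluorescent substrate, 1 h; product separated from substrate by electrophoretic mobility shift. Primary screen in duplicate at 25 uM; actives retested singly in concentration-response up to 50 uM, fitted relative to DMSO.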
# [19] = molecular target: human Protein Tyrosine Phosphatase Non-receptor Type 2 (PTPN2), PTPN2 (gene 5771) (UniProt P17706); assay: NVS_ENZ_hPTPN2: NovaScreen (NVS) Enzymatic Assay for human Protein Tyrosine Phosphatase Non-receptor Type 2 (PTPN2) (AID 2283207)
# Summary of the method: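 Cell-free recombinant enzyme with fluorescent substrate, product separated by electrophoretic mobility shift; read 1 h after dosing. Primary screen single concentration (25 uM) in duplicate; actives followed in concentration series; loss of signal versus DMSO.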
# [20] = molecular target: human Neonicotinoid receptor (NNR), CHRNA2 (gene 1135) (UniProt Q15822); assay: NVS_LGIC_hNNR_NBungSens: NovaScreen (NVS) Ligand-Gated Ion Channel Assay for human Neonicotinoid receptor (NNR) (AID 2283313)
# Summary of the method: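 Radioligand displacement on human neuroblastoma membranes, 2 h, filter-based scintillation counting. Primary screen in duplicate at 25 uM; chemicals passing threshold (e.g. 30% inhibition) run singleton concentration-response to 50 uM; loss of binding fitted versus DMSO.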
# [21] = molecular target: human p21 Activated Kinase 4 (PAK4), PAK4 (gene 10298) (UniProt O96013); assay: NVS_ENZ_hPAK4: NovaScreen (NVS) Enzymatic Assay for human p21 Activated Kinase 4 (PAK4) (AID 2283189)
# Summary of the method: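 Cell-free recombinant human PAK4 activity assay; fluorescent substrate and product separated by electrophoretic mobility shift, read 1 h after dosing. Initially tested in duplicate at 25 uM, relative to DMSO baseline.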
# Sequence of human Tyrosine Protein Kinase Receptor Tie-2 (Tie2), TEK (gene 7010) (Q02763 whole entry, looked up): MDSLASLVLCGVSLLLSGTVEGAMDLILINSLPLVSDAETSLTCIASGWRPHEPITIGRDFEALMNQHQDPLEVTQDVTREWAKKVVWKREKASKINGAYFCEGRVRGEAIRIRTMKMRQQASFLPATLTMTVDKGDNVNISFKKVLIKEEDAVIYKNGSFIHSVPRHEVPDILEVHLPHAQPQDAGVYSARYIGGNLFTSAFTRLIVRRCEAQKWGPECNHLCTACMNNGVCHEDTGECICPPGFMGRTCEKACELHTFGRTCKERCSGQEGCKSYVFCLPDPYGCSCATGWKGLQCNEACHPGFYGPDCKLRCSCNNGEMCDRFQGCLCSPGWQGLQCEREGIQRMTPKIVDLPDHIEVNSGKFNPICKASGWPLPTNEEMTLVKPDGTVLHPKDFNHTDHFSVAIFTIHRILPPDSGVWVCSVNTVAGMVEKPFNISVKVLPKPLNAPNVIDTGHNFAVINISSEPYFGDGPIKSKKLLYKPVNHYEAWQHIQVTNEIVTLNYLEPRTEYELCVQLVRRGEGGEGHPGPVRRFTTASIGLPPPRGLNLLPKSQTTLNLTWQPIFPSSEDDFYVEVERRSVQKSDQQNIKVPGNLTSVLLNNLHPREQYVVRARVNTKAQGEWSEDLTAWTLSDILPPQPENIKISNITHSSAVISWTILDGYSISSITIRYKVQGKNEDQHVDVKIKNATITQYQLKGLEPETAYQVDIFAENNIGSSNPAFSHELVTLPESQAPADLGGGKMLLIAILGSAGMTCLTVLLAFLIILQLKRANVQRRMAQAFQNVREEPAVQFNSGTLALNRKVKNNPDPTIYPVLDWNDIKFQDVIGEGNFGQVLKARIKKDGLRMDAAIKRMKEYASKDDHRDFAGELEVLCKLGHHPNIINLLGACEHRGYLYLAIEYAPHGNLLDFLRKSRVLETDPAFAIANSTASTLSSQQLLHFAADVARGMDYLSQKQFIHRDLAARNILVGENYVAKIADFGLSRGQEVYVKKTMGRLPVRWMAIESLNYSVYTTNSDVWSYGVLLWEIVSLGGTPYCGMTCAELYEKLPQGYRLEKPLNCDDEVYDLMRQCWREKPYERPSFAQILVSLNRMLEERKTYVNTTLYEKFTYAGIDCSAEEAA
# Sequence of human Raf-1 Proto-Oncogene, serine/threonine Kinase (RAF1), RAF1 (gene 5894) (P04049 whole entry, looked up): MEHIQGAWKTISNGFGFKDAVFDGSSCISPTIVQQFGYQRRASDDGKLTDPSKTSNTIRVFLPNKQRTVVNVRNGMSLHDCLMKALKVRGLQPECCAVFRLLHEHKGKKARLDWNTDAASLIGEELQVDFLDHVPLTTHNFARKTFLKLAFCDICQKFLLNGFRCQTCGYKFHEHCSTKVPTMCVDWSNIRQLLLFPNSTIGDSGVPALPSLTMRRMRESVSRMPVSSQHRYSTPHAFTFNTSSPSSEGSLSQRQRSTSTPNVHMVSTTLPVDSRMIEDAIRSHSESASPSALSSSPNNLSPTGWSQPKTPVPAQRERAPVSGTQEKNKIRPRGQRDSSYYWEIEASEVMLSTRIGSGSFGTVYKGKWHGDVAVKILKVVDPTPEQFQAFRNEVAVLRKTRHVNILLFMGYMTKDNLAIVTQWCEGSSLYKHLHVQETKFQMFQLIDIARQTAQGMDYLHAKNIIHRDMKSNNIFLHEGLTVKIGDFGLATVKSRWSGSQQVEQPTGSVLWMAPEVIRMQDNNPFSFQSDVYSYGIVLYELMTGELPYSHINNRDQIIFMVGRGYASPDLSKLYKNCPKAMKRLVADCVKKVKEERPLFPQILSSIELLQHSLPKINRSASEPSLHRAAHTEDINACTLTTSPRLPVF
# Sequence of human Fibroblast Growth Factor Receptor 1 (FGFR1), FGFR1 (gene 2260) (P11362 whole entry, looked up): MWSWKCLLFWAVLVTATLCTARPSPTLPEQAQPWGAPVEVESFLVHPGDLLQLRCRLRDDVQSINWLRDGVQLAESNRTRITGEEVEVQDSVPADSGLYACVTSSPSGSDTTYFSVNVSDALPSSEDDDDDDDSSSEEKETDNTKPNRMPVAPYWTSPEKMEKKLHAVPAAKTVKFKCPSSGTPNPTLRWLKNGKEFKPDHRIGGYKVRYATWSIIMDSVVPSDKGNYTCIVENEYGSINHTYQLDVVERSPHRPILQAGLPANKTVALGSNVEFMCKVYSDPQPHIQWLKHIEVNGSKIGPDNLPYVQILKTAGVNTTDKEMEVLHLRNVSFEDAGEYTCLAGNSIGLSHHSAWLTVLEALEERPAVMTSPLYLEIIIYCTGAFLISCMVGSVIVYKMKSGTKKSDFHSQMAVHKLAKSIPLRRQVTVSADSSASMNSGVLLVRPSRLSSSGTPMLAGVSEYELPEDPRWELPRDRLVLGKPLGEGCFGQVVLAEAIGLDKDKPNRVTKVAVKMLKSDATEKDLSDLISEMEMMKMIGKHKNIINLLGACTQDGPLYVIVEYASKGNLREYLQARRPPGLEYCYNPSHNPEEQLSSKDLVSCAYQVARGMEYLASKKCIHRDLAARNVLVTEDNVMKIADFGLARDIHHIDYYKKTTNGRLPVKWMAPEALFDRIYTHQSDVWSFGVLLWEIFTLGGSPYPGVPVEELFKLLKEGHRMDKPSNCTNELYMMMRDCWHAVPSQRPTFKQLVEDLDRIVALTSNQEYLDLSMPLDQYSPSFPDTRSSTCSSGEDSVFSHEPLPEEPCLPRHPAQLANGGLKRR
# Sequence of human AMP-activated Protein Kinase, alpha 1 (AMPKa1), PRKAA1 (gene 5562) (Q13131 whole entry, looked up): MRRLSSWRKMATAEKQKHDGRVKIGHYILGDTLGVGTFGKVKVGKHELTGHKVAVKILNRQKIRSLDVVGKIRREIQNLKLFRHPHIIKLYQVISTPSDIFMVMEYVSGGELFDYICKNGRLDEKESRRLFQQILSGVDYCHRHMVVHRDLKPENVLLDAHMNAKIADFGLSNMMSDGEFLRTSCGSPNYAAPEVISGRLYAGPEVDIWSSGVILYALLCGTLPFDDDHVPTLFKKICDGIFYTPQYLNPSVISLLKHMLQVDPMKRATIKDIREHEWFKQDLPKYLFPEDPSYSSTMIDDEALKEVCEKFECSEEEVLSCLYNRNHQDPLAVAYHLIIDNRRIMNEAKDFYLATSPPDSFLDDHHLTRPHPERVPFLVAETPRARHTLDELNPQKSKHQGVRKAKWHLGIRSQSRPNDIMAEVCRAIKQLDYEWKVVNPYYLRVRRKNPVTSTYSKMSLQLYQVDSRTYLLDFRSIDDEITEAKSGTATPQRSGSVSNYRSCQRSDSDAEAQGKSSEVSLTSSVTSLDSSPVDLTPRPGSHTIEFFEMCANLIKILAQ
# Sequence of human Phosphatase and Tensin Homolog (PTEN), PTEN (gene 5728) (P60484 whole entry, looked up): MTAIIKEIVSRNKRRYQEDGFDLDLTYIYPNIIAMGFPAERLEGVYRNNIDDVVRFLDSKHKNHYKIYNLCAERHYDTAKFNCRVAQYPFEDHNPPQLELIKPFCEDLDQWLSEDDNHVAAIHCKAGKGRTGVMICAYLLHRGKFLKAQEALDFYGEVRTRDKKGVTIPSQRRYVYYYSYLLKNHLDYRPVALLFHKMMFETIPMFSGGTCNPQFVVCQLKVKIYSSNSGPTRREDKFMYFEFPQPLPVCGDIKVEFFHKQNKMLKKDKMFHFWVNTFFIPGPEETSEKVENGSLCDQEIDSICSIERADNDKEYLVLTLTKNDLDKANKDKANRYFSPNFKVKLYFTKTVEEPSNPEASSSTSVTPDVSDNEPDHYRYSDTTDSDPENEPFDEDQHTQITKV
# Sequence of human MET Proto-Oncogene, Receptor Tyrosine Kinase (MET), MET (gene 4233) (P08581 whole entry, looked up): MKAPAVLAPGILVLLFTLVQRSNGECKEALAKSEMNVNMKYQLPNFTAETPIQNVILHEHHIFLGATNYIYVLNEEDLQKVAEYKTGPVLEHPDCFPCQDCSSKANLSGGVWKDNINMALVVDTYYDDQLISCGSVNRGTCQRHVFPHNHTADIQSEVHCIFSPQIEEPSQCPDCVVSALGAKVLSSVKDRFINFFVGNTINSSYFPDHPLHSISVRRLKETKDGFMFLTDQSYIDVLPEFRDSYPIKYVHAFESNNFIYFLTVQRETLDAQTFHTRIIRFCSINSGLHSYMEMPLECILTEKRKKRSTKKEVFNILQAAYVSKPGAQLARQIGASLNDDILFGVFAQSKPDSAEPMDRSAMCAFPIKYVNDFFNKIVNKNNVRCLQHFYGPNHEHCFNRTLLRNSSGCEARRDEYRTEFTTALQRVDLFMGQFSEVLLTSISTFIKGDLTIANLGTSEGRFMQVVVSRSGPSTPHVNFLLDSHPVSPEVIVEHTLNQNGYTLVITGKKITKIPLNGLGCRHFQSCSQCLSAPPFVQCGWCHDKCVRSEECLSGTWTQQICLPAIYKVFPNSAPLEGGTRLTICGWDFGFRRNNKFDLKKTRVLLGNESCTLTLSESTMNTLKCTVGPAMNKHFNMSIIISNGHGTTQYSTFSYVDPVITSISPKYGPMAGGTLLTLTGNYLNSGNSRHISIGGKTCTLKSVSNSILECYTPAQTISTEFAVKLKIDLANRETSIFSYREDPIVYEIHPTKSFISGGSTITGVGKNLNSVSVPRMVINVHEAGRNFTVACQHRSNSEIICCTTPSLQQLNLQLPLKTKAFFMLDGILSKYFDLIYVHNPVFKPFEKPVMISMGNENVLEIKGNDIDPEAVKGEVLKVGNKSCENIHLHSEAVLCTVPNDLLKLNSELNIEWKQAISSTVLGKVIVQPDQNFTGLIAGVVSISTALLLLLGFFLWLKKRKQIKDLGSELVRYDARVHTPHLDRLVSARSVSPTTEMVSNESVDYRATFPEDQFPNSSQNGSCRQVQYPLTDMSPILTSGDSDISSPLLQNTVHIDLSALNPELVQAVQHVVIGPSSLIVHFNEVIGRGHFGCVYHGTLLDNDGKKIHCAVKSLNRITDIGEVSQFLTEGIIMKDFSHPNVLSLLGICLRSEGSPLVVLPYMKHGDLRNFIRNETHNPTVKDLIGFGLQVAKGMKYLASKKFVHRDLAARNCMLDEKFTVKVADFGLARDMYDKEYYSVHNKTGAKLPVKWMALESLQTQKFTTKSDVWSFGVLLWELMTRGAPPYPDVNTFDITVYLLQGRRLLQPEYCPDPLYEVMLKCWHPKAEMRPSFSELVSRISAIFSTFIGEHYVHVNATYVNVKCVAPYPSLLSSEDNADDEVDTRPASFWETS
smiles,measurement,setting,value
CN(C)c1ccc(N=NS(=O)(=O)O)cc1,outcome,[1],inactive
same,outcome,[2],inactive
same,outcome,[3],inactive
same,outcome,[4],inactive
same,outcome,[5],inactive
same,outcome,[6],inactive
same,outcome,[7],inactive
same,outcome,[8],inactive
same,AC50,[9],23.8 µM (active)
same,outcome,[10],inactive
CC1=C(/C=C/C(C)=C/C=C/C(C)=C/CO)C(C)(C)CCC1,outcome,[1],inactive
same,outcome,[11],inactive
same,outcome,[2],inactive
COCCOc1cc2cc(C(=O)NC3CCN(C(C)C)CC3)n(CC(=O)Nc3ccc(Cl)cn3)c2cn1,AC50,[12],29 µM (active)
same,AC50,[13],19 µM (active)
same,outcome,[14],inactive
C[Si]1(C)O[Si](C)(C)O[Si](C)(C)O[Si](C)(C)O1,outcome,[1],inactive
same,outcome,[15],inactive
same,outcome,[16],inactive
same,outcome,[7],inactive
same,outcome,[17],inactive
same,outcome,[14],inactive
NCCO,outcome,[1],inactive
same,outcome,[2],inactive
same,outcome,[18],inactive
same,outcome,[16],inactive
same,outcome,[3],inactive
same,outcome,[5],inactive
same,outcome,[19],inactive
same,outcome,[6],inactive
same,outcome,[7],inactive
same,outcome,[9],inactive
O=C1O[C@H]([C@@H](O)CO)C(O)=C1O,outcome,[1],inactive
Clc1cc(Cl)c2c(c1)N=C1CCCCCN1C2,AC50,[12],0.351 µM (active)
same,outcome,[2],inactive
same,outcome,[6],inactive
same,AC50,[13],0.463 µM (active)
same,AC50,[20],1.98 µM (active)
O=c1[nH]cnc2c1ncn2[C@H]1CC[C@@H](CO)O1,outcome,[1],inactive
same,outcome,[2],inactive
same,outcome,[18],inactive
same,outcome,[3],inactive
same,outcome,[21],inactive
same,outcome,[5],inactive
same,outcome,[19],inactive
same,outcome,[7],inactive
CN1C(=O)N(c2ccccc2Br)Cc2cnc(Nc3ccc4c(c3)OCC(CO)O4)nc21 (configuration not stated),outcome,[1],inactive
same,outcome,[15],inactive
same,AC50,[2],0.0059 µM (active)
same,AC50,[4],0.00229 µM (active)
same,AC50,[21],8.54 µM (active)
same,AC50,[6],0.00359 µM (active)
